Vaccinia Venus: inhibitors of vaccinia virus (Venus reporter); Potency, µM (series often up to 36.5 µM), most hits filed as inhibitors; AID 720580; actives 0.46% (n = 330,000); Vaccinia virus Venus reporter expression, fluorescence; calls by dose curve; tested in A549 cells; note: nearly all actives have a fitted effect of over 30% in size
HCMV antiviral: blocks human cytomegalovirus replication. actives 4.5% (n = 410,000). HFF cells, HCMV-luciferase reporter, 72 h; hits give low values. activity change, negative = inhibition, % at 57.5 µM; in the data active = activity change below about -60%; inconclusive = no clear call, values can overlap the other calls; inactive = above about -39%
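Human foreskin fibroblasts infected with luciferase-reporter HCMV at MOI 1 PFU/cell, compounds at two doses. Luciferase measured 72 h post infection; normalized to buffer-only basal and Salinomycin (10uM) controls.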
Vaccinia mCherry: vaccinia inhibition (mCherry reporter); Vaccinia virus mCherry reporter infection, fluorescence; actives 0.63% (n = 310,000); Potency, µM (titrated, usually from 36.5 µM), usual class: inhibitors; calls by dose curve; tested in A549 cells; note: nearly all actives have a fitted effect of over 35% in size
HCV inh: inhibitors of hepatitis C virus infection. Potency, µM (doses to about 41.8 µM), actives largely listed as inhibitors. actives 3.4% (n = 340,000). AID 651820. Huh7.5.1 HCVcc-Cre infection, luciferase reporter, 44 h
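Antiviral activity was scored by luciferase reporter output from cells infected with HCVcc-Cre (~0.5 moi) in presence of compound, 44 h infection period, cells seeded 1,000/well 4 h prior.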
Sm TGR inh: inhibitors of Schistosoma mansoni thioredoxin glutathione reductase; Potency, µM (series often up to 114 µM), hits mostly inhibitors; Q962Y6; purified TGR, DTNB reduction, TNB absorbance 405 nm; actives 3% (n = 360,000); note: nearly all actives have a fitted effect of over 60% in size
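TGR 20 nM + NADPH 100 uM (dispensed conc.), cpd preinc 15 min RT; start with NADPH (500 uM addition) then DTNB (15 mM addition). Kinetic TNB absorbance, 405 nm filter. Four-parameter Hill fit across titration.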
FMDV antiviral: blocks foot and mouth disease virus; FMDV antiviral cell-based qHTS; Potency, µM (titrated, usually from 57.9 µM), actives largely listed as inhibitors; actives 1.2% (n = 410,000); calls by dose curve; tested in HEK293T cells; note: read-out not given here; nearly all actives have a fitted effect of over 45% in size
A number is an active result; - = inactive; ? = inconclusive; . = no result given; ! = not active in a repeat; [ ] = dose if it differs, or a comment. This is a sample that favours compounds with a hit; in the whole collection about 9.3% have one here. Unless noted, calls come from the whole dose curve; as a rule, active = well fitted curve in the direction sought with a large enough effect; inconclusive = small, poorly fitted or top-dose-only effect, or another doubt; inactive = no such curve, though single readings can be large; an effect the other way counts as inactive or inconclusive.

SMILES	Vaccinia Venus	HCMV antiviral	Vaccinia mCherry	HCV inh	Sm TGR inh	FMDV antiviral
CCOc1ccc(OCc2ccc(C(=O)N/N=C(\C)c3ccccn3)cc2)cc1	?	-85.4	1.78µM	?	-	-
Oc1c(Cl)cc(CN2CCCCC2)c2cccnc12	.	.	.	.	4.47µM	.
CCN(CC)C(=O)c1cccc(-c2csc(C(O)c3ccc(F)c(OC)c3)n2)c1 (stereo not given)	?	-62	-	.	.	?
COc1ccc(Cl)cc1NC(=O)CC(C)c1ccccc1 (stereo not given)	-	-	.	8.91µM	-	-
CCCCS(=O)c1c(O)c2ccccc2[nH]c1=O (stereo not given)	-	-	-	-	-	-
CCc1ccc(NC(=O)C2CCCN(c3nnc(C)c4c(C)n(-c5ccccc5)nc34)C2)cc1 (stereo not given)	-	-	-	.	-	-
Cc1[nH]c2ccccc2c1C(=O)C(=O)N1CCCc2ccccc21	-	-	?	-	-	-
C(=NNc1ccc2ccccc2n1)c1ccccn1	?	-101	1.8µM	.	.	7.9µM
CCc1ccc(Nc2n[n+](-c3ccccc3)c(-c3ccc(OCc4ccccc4)cc3)s2)cc1	?	-96.4	-	?	-	-
COc1cc(OC)cc(C(=O)NCCC(c2ccccc2)c2ccccc2)c1	.	-	.	14.1µM	-	-
CCOC(=O)CSc1nnc(NC(=O)c2ccco2)s1	.	-	.	-	-	-
O=C(O)/C=C/C(=O)N(CC1CCCO1)C1CC(=O)N(c2c(Cl)cccc2Cl)C1=O (stereo not given)	-	-	?	?	39.8µM	-
COc1ccc(C(=O)N/N=C/c2ccc(OC)c(CSc3ccccn3)c2)cc1	.	-64.6	.	?	-	-
Cc1cc(C)c(O)c(-c2cc(C(=O)Nc3ccc(S(=O)(=O)N4CCOCC4)cc3)[nH]n2)c1	13µM	-76	10µM	10µM	-	?
O=C(C1=NN[C@@H]2C(=O)N(c3ccccc3C(F)(F)F)C(=O)[C@H]12)c1ccc2ccccc2n1	-	-	-	-	-	-
CC(O)CNc1nc2c(c(=O)n(C)c(=O)n2C)n1CCc1ccccc1 (stereo not given)	-	-	-[1.46 µM]	28µM	-	?
O=C(CCl)Nc1cccc2ncccc12	?	-98.6	3.55µM	12.6µM	44.7µM	-
CCC1CCc2sc(C(=O)NCC(c3ccc(OC)cc3)N3CCCC3)cc2C1 (stereo not given)	-	-	-	10µM	-	-
CCOC(=O)c1c(C)[nH]c(C(=O)N(C)Cc2cccc(OC)c2OC)c1C	-	-	-	?	-	-
Cc1[nH]c2ccc(OCc3ccccc3)cc2c1CCN	.	-	.	-	-	-
COc1ccc(Cn2ccnc2SCC(=O)NC2CCCCC2)cc1	-	-	-	.	-	-
CCOC(=O)c1c(S(=O)(=O)N2CCCC(C(=O)NCc3ccccc3OC)C2)c(C)n(C)c1C (stereo not given)	-	-	-	.	-	-
CCOC(=O)/C=C/C(=O)Nc1ccc(S(=O)(=O)Nc2cc(C)on2)cc1	-	-	-	-	11µM	-
CCOc1cc(C2CC(=O)NC(SCC)=C2C#N)ccc1O (stereo not given)	-	-	?	-	-	-
COc1ccc(-n2nnnc2C2CCN(S(=O)(=O)c3ccc(C(C)(C)C)cc3)CC2)cc1	-	-	-	.	-	-
SMILES	Vaccinia Venus	HCMV antiviral	Vaccinia mCherry	HCV inh	Sm TGR inh	FMDV antiviral
CCN(CC)CC(=O)Nc1cccc2c1C(=O)c1ccccc1C2=O	.	-	.	-	-	-
COc1ccc(Cl)cc1NC(=O)Nc1cnccn1	.	-85.3	.	?	-	-
C(=N\N=C\c1ccccn1)/c1ccccn1	-	-	-	-	-	-
COc1ccc(NC(=O)COc2ccccc2C#N)c(S(=O)(=O)N2CCCCC2)c1	?	-	.	10µM	-[11.4 µM]	-
CCOCCCNC(=S)N(CCO)Cc1cc2cc3c(cc2[nH]c1=O)OCCO3	.	-	.	-	-	-
COc1ccc(CCN(C)Cc2c(O)ccc3ccccc23)cc1OC	-	-	?	-	1.41µM	-
CCCCCn1c(NC(=O)c2ccco2)c(C(=O)OCC)c2nc3ccccc3nc21	-	.	-	?	?	?
CCOC(=O)c1ccc(N2C(=O)c3[nH]nc(-c4ccc(C)cc4)c3C2c2ccc(O)c(OCC)c2)cc1 (stereo not given)	-	-101.3	-	.	-	?
CCCCNC(=O)CS(=O)Cc1nc(-c2cccc(C)c2)oc1C (stereo not given)	-	-	-	-	?	-
O=C(CN1CCC(n2nnc3cc(F)ccc32)CC1)NCc1ccco1	.	-	.	-	44.7µM	-
O=C(NCc1ccccc1)c1ccccc1NC(=O)C1CCCCC1	-	-	-	?	-	-
Cc1cccc(CN2CCc3nc(N4CCN(c5ccccn5)CC4)ncc3C2)c1	?	?	?	.	-	14µM
COc1cc(C)ccc1OCCSc1nnc(-c2cccs2)o1	-	-	-	.	-	-
Cc1cc2ccccc2cc1CN1CCCCC1	.	-	.	-	-	-
COc1ccc(/C=N/NC(=O)c2cc(OC)c(OC)c(OC)c2)cc1CN1CCc2cc(OC)c(OC)cc2C1C (stereo not given)	-	-	-	2µM	-	-
COC(=O)c1ccc(C)c(NC(=O)Cc2ccc([N+](=O)[O-])cc2)c1	.	-	.	.	-	.
COc1ccc(/C=C/C(=O)c2c(O)n(CCC3=CCCCC3)c(=O)[nH]c2=O)cc1	-	-	-	-	-	35µM
C=C(C)Cn1c(CN(C)Cc2ccccc2)nc2c1c(=O)n(C)c(=O)n2C	.	?	.	11µM	-	?
Cn1nc(C(=O)N2CCN(c3ccc(F)cc3)CC2)c2c1-c1ccccc1SC2	-	-	-	.	?	-
Clc1ccccc1CN1CCc2nc(N3CCN(c4ncccn4)CC3)ncc2C1	-	-	-	.	-	32µM
CN(C)CCCN1C(=O)c2cccc3c([N+](=O)[O-])ccc(c23)C1=O	-	-	-	?	28.2µM	?
CC1=C(C(=O)Nc2ccc(Cl)cc2)C(C(C)C)n2nc(SCc3ccc(Cl)cc3)nc2N1 (stereo not given)	-	-	-	.	-	-
COc1cccc(NC(=O)C(=O)NCCCn2ccnc2)c1	-	-64	-	-	-	-
Cc1ccc(C)c(NC(=S)NNc2ccc(F)cc2F)c1	-	-	?	-	-	-
CNc1c2cccc(C)c2nc2c(C(=O)NCCN(C)C)cccc12	2.24µM	-100.0	2.24µM	1.41µM	.	?
CCn1cc([N+](=O)[O-])c(C(=O)Nc2ccn(Cc3ccccc3)n2)n1	-	-73.9	-	-	-	-
Cc1ccc(CNC(=O)CCS(=O)(=O)c2cc3c(cc2Cl)NC(=O)CO3)cc1	-[7.34 µM]	-104.8!	-	-	-	-
Cc1cccc(C)c1OC(=O)Cc1ccccc1	-	-	-	-	-	-
CCN(CC)CCCNC(=O)c1cc(Cl)c(NC(=O)C2=C(C)OCCS2)cc1OC	-	-	-	11µM	-	-

Source: PubChem (National Center for Advancing Translational Sciences (NCATS))
